# Experimental data: PubChem BioAssay (NCI)
# The panel holds about 83,000 compounds, 20% with a hit somewhere; the sample as a whole holds those more often.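 Percent growth is the endpoint: 0 to 100 indicates growth inhibition (40 means 60% inhibition), 0 means no net growth, and negative values indicate cell death.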 A number with no mark means an inactive call. The source made the active and inactive calls. How the source made its calls: active means growth percent below 10; inactive means the rest.
# Columns and labels:
# Test in all cases: NCI-60 one-dose screen, 48 h (100 = growth as untreated, 0 = no growth, -100 = all killed)
# Details in all cases: 10 µM unless noted
# [1] = tested on: HCT-15 colon
# [2] = tested on: HT29 colon
# [3] = tested on: SNB-75 CNS
# [4] = tested on: SNB-19 CNS
# [5] = tested on: U251 CNS
# [6] = tested on: PC-3 prostate
# [7] = tested on: SK-MEL-5 melanoma
# [8] = tested on: UACC-62 melanoma
# [9] = tested on: LOX IMVI melanoma
# [10] = tested on: SK-MEL-28 melanoma
# [11] = tested on: SK-MEL-2 melanoma
# [12] = tested on: EKVX NSCLC
# [13] = tested on: SN12C renal
# [14] = tested on: UO-31 renal
# [15] = tested on: TK-10 renal
# [16] = tested on: ACHN renal
# [17] = tested on: A498 renal
# [18] = tested on: CCRF-CEM leukemia
# [19] = tested on: MOLT-4 leukemia
Compound,growth [1],growth [2],growth [3],growth [4],growth [5],growth [6],growth [7],growth [8],growth [9],growth [10],growth [11],growth [12],growth [13],growth [14],growth [15],growth [16],growth [17],growth [18],growth [19]
C=C1C(=O)O[C@H]2[C@H]1CC/C(COC(=O)c1ccccc1)=C\CC[C@@]1(C)O[C@@H]21,-66.1% (active),-62.7% (active),68.8%,33.1%,26.8%,35%,12%,-66.9% (active),-88.6% (active),-33.9% (active),15%,11.5%,-22.4% (active),-95.7% (active),-0.228% (active),-83.7% (active),99.4%,-26% (active),-22.2% (active)
Cc1cccc(NCS(=O)(=O)O)c1,101%,101%,106%,101%,87.8%,93%,99.7%,113%,95.2%,113%,109%,98.7%,112%,93%,98.5%,107%,111%,102%,102%
CCC(C)Nc1ccc(N)cc1 (centres undefined),30.5%,7.64% (active),29.8%,30.6%,10.3%,6.03% (active),-6.02% (active),30.3%,5.41% (active),71.6%,7.8% (active),8.66% (active),10.5%,-2.85% (active),45.4%,46%,91.9%,12.8%,-13.7% (active)
C=CCn1c(SCC(=O)Nc2ccc(/C(C)=N\O)cc2)nnc1-c1cc(-c2ccc(OC)cc2)nc2ccccc12,36.3%,42%,57.4%,44.5%,29.8%,29.9%,36.4%,37.7%,-65.4% (active),61.7%,22.3%,42.5%,44.4%,14.7%,37.5%,28.9%,38.7%,15%,1.81% (active)
c1ccc2nc(Cn3cc[n+](Cc4ccc5ccccc5n4)c3)ccc2c1,102%,41.9%,70.7%,47.7%,44.2%,42.6%,16.9%,54.6%,75.4%,63.8%,55%,88.3%,40.5%,88%,98.3%,102%,90.7%,80%,65.4%
Clc1ccc(OCc2nc(-c3ccccc3)n[nH]2)c(Cl)c1,101%,101%,93.6%,99.3%,95.5%,87.3%,100%,95.6%,94.6%,110%,103%,93.8%,96.6%,77.1%,122%,98%,104%,85.9%,98.7%
Cc1[nH]n(C(=O)c2ccncc2)c(=O)c1N=Nc1ccc(S(=O)(=O)Nc2ccncn2)cc1,112%,109%,93.9%,105%,105%,100%,106%,98.8%,93.6%,112%,116%,94.4%,97%,85.1%,101%,104%,111%,-33.9% (active),102%
O=C(COc1ccc(Cl)cc1Cl)N1N=C(c2ccc(Cl)cc2Cl)CC1(O)c1cc(F)c(Cl)cc1Cl (centres undefined),158%,116%,108%,88%,131%,102%,80.8%,156%,128%,141%,95.3%,87.7%,155%,76.3%,139%,234%,142%,125%,-47.9% (active)
COC(=O)c1oc2c(C(=O)/C=C/c3ccc(OC)cc3)c(OCCN3CCOCC3)ccc2c1C,-57% (active),-20.4% (active),-26.8% (active),-2.78% (active),-81.7% (active),8.1% (active),-100% (active),-0.039% (active),-85.3% (active),4.47% (active),-30.6% (active),9.46% (active),17.5%,-66.4% (active),25.4%,-34.5% (active),-47.7% (active),-38.4% (active),-20.5% (active)
COc1ccccc1S(=O)(=O)Nc1ccc2c3c(cc(-c4ccoc4)nc13)C(=O)N2C,66.6%,43.8%,16.6%,75.9%,77.9%,66.9%,56.6%,38.3%,51.9%,75.6%,74.8%,66.4%,82.3%,39.9%,37.5%,70.6%,71.7%,76.5%,75.8%
CN1C(=O)C2(SCC(C(=O)NCC(=O)OC(C)(C)C)N2C(=O)C2CCCCC2)c2ccccc21 (centres undefined),96.6%,87.6%,80.4%,99.2%,92%,94.6%,98.2%,91.8%,94.9%,103%,86.9%,96.6%,99.2%,84%,103%,99.8%,83.5%,96.3%,92.6%
O=C(N/N=C/c1ccccc1O)c1ccccc1O,30.1%,72.9%,78.3%,51.7%,36.2%,39.6%,10.6%,24%,12.8%,46.9%,61.1%,37.5%,41%,3.31% (active),42.4%,16.7%,99.6%,12.7%,19.3%
COc1ccc2c(c1)nnn1c3ncccc3c(N=O)c21,-33.2% (active),-48.8% (active),-23.3% (active),-4.29% (active),-64.4% (active),9.89% (active),36%,-76.8% (active),-59.1% (active),16.2%,-65.9% (active),15%,-80.4% (active),-99.3% (active),-15.1% (active),-30.8% (active),31.9%,-22.8% (active),-55.6% (active)
COc1ccc(C(=O)Cn2cnc3c(Nc4cc(C(=O)Nc5ccc(N6CCN(CCO)CC6)cc5)ccc4C)ncnc32)cc1,102%,101%,79.4%,108%,105%,105%,102%,104%,94.2%,105%,100%,99%,104%,87.6%,102%,103%,111%,105%,90%
Cc1ccccc1C[P+](c1ccccc1)(c1ccccc1)c1ccccc1,107%,10.5%,9.33% (active),28.7%,16.4%,14.5%,-23.2% (active),18.8%,14.7%,27.2%,2.07% (active),29.5%,40.5%,76.6%,36.1%,71%,89.5%,24.9%,35.7%
COC(=O)c1oc2c(C(C)=O)c(OCCCN(C)C)ccc2c1C,99.6%,69.1%,91.3%,103%,99.5%,88.9%,103%,98.8%,95%,110%,106%,187%,109%,75.3%,90.8%,107%,125%,-13.6% (active),85.8%
